For nine molecules, outcome and Potency results are on record in PubChem BioAssay (Tox21).

Results filed as inconclusive are left out. The source made the active and inactive calls. Unless noted, calls follow the shape of the dose curve; as a rule, active = well fitted curve in the direction sought with a large enough effect in the repeat runs; inconclusive = weak or mixed curves; inactive = no such curve, though single readings can be large; an effect the other way counts as inactive or inconclusive.

Assay [1] can be described thus: qHTS assay to identify small molecule antagonists of the glucocorticoid receptor (GR) signaling pathway - cell viability counter screen (AID 720693). Also: nearly all actives have a fitted effect of over 55% in size.
Assay [2] can be described thus: qHTS assay for identifying genotoxic compounds that show differential cytotoxicity against isogenic chicken DT40 cell lines with known DNA damage response pathways - Rev3 mutant cell line (AID 743014). Also: nearly all actives have a fitted effect of over 55% in size. Also: potency is read from the fitted curve at half-maximal effect.
The nature of assay [3]: qHTS assay to identify small molecule antagonists of the androgen receptor (AR) signaling pathway - cell viability counter screen (AID 743033; also: nearly all actives have a fitted effect of over 45% in size).
Assay [4] can be described thus: qHTS assay to identify small molecule antagonists of the thyroid receptor (TR) signaling pathway - cell viability counter screen (AID 743064). Also: nearly all actives have a fitted effect of over 50% in size. Also: potency is read from the fitted curve at half-maximal effect. The method, boiled down:
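Same-well viability check: GH3.TRE-Luc cells stimulated with 1 nM T3 alongside test compound for 23.5 h, followed by CellTiter-Fluor fluorescence.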

Assay [5] concerns the target Estrogen receptor (Homo sapiens) (UniProt P03372). Description: qHTS assay to identify small molecule antagonists of the estrogen receptor alpha (ER-alpha) signaling pathway (AID 743069; active = well fitted curve in the direction sought with a large enough effect in the signal ratio in the repeat runs, not every such curve was filed as active; the % refers to the signal ratio). The method, boiled down:
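A 17beta-estradiol challenge was applied right after compound transfer to ER-alpha-UAS-bla HEK293 cells previously kept in charcoal-stripped serum. Plates stood 18 hr at 37C and 5% CO2; fluorescence was read following 2 hr FRET substrate loading at room temperature.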

The nature of assay [6]: qHTS assay to identify small molecule antagonists of the estrogen receptor alpha (ER-alpha) signaling pathway - cell viability counter screen (AID 743074; calls by dose curve;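 also: HEK293 cells carrying ER-alpha-UAS-bla reporter stimulated with 17beta-estradiol; nearly all actives have a fitted effect of over 45% in size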).
Assay [7] concerns the target Estrogen receptor (Homo sapiens) (UniProt P03372). Description: qHTS assay to identify small molecule agonists of the estrogen receptor alpha (ER-alpha) signaling pathway (AID 743075; calls by dose curve;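 also: HEK293 GripTite cells with ER-alpha and UAS-driven beta-lactamase reporter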).
Assay [8] has the same target. Description: qHTS assay to identify small molecule agonists of the estrogen receptor alpha (ER-alpha) signaling pathway using the BG1 cell line (AID 743079). Also: nearly all actives have a fitted effect of over 20% in size. Also: potency is read from the fitted curve at half-maximal effect.
A short description of assay [9]: qHTS assay to identify small molecule antagonists of the estrogen receptor alpha (ER-alpha) signaling pathway using the BG1 cell line (AID 743080; calls by dose curve;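 also: BG1 cells stimulated with 17beta-estradiol alongside compound; series mostly up to about 70 µM; nearly all actives have a fitted effect of over 25% in size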). The method, boiled down:
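Seeding, 24 h rest, compound transfer from DMSO, 17beta-estradiol addition, 21.5 h incubation, CellTiter-Fluor (30 min, 37 C), then ONE-Glo (30 min, room temperature): this sequence was run on BG1-Luc-4E2 reporter cells.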

For a further assay, the target named is Aromatase (Homo sapiens) (UniProt P11511). Description: qHTS assay to identify aromatase inhibitors (AID 743083). Also: series mostly up to about 70 µM; nearly all actives have a fitted effect of over 55% in size.
Chain of Aromatase (Homo sapiens) (P11511 whole entry, looked up): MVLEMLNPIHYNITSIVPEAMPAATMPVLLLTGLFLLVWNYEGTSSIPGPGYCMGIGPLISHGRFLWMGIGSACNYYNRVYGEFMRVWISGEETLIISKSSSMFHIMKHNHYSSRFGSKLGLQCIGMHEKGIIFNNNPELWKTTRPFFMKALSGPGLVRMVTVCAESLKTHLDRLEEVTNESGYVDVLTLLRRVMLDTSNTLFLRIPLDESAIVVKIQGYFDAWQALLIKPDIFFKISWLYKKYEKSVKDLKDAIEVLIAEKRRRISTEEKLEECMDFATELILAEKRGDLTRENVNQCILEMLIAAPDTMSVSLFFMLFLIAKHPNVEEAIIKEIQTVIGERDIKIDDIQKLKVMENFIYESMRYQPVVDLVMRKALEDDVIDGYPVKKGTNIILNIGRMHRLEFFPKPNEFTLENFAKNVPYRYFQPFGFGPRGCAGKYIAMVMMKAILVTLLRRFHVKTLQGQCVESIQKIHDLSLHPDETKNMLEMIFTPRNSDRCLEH
The nature of assay [10]: qHTS assay to identify aromatase inhibitors - cell viability counter screen (AID 743084).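 Also: cells stimulated with testosterone during compound exposure; nearly all actives have a fitted effect of over 55% in size.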
In assay [11] the target is Androgen receptor (Homo sapiens) (UniProt P10275). Description: qHTS assay to identify small molecule agonists of the androgen receptor (AR) signaling pathway (AID 743036; active = well fitted activation curve with a large enough effect in the signal ratio in the repeat runs, with a control signal flat, not every such curve was filed as active; the % refers to the signal ratio). The method, boiled down:
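Agonist activity was scored by beta-lactamase reporter fluorescence in stably transfected HEK293 cells exposed to compounds for 16 h at 37C and 5% CO2. Substrate loading took 2 h at room temperature.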

For assay [12] the target is unchanged. As to the kind of experiment: qHTS assay to identify small molecule agonists of the androgen receptor (AR) signaling pathway using the MDA cell line (AID 743040; also: nearly all actives have a fitted effect of over 20% in size; also: potency is read from the fitted curve at half-maximal effect). The method in brief: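 Cell-based luciferase reporter: MDA-kb2, MMTV promoter (AR + GR response elements). 16 h compound exposure at 37C; ONE-Glo, 30 min RT, luminescence.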
Assay [13] is described as follows: qHTS assay to identify small molecule antagonists of the androgen receptor (AR) signaling pathway using the MDA cell line - cell viability counter screen (AID 743041; also: nearly all actives have a fitted effect of over 45% in size). The method, boiled down: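 In this qHTS counter assay, fluorescence intensity after CellTiter-Fluor addition indicated viability of MDA-kb2 AR-luc cells given compounds and R1881 for 16 h at 37C.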

The target in assay [14] is Androgen receptor (Homo sapiens) (UniProt P10275). Description: qHTS assay to identify small molecule antagonists of the androgen receptor (AR) signaling pathway using the MDA cell line (AID 743042; also: nearly all actives have a fitted effect of over 55% in size). The method, boiled down: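 MDA-kb2 cells (human breast carcinoma, stably carrying an MMTV-luciferase reporter responsive to AR and GR) were plated at 3,000 cells/well and preincubated 5 hr at 37C, then given compound plus R1881 agonist for 16 h. ONE-Glo luminescence was read.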
Chain of Androgen receptor (Homo sapiens) (P10275 whole entry, looked up): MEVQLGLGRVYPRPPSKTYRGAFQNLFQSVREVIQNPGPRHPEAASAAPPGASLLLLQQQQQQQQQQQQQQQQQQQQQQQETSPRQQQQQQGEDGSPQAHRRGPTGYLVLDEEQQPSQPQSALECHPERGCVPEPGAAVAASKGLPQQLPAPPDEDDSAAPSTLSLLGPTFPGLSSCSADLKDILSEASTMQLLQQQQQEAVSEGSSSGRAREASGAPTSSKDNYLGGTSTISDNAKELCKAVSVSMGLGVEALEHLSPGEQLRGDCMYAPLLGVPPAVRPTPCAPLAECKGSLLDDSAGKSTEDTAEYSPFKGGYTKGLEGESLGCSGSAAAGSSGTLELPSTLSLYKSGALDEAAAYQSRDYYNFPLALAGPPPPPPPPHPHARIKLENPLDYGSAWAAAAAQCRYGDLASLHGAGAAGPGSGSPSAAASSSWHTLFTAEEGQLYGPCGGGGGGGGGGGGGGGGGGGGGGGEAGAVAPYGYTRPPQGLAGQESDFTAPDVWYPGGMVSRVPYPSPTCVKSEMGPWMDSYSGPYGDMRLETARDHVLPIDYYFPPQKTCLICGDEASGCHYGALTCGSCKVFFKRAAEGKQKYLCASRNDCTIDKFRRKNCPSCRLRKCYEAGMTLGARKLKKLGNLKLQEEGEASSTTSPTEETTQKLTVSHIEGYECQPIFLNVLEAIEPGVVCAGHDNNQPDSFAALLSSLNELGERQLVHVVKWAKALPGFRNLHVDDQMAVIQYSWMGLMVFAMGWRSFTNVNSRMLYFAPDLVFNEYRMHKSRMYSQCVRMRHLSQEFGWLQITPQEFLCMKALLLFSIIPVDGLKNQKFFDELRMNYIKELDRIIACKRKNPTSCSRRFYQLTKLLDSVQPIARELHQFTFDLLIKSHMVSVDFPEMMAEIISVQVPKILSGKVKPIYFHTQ

The subject of assay [15] is thyroid hormone receptor (rat, GH3 cells). As to the kind of experiment: qHTS assay to identify small molecule agonists of the thyroid receptor (TR) signaling pathway (AID 743066; calls by dose curve).
Assay [16] in a line: qHTS assay to identify small molecule antagonists of the estrogen receptor alpha (ER-alpha) signaling pathway using the BG1 cell line - cell viability counter screen (AID 743081).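 Also: compound given together with 17beta-estradiol as the ER stimulus; series mostly up to about 70 µM; nearly all actives have a fitted effect of over 45% in size.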
Assay [17] in a line: qHTS assay for identifying genotoxic compounds that show differential cytotoxicity against isogenic chicken DT40 cell lines with known DNA damage response pathways - Rad54/Ku70 mutant cell line (AID 743015). Also: nearly all actives have a fitted effect of over 60% in size. Also: potency is read from the fitted curve at half-maximal effect.
A short description of assay [18]: qHTS assay for identifying genotoxic compounds that show differential cytotoxicity against isogenic chicken DT40 cell lines with known DNA damage response pathways - wild type cell line (AID 743012). Also: nearly all actives have a fitted effect of over 60% in size. The method, boiled down: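 Luminescent ATP viability signal (CellTiter-Glo, 30 min RT) recorded after wild type DT40 cells were incubated with compounds for 40 h at 37 C/5% CO2.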

The nature of assay [19]: qHTS assay to identify small molecule antagonists of the thyroid receptor (TR) signaling pathway (AID 743065). The method, boiled down:
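GH3.TRE-Luc rat pituitary cells carrying two TR response elements driving luciferase were plated for 4 h, given compound plus 1 nM T3 (final), and incubated 23.5 h at 37 C. ONE-Glo luminescence measured reporter inhibition; CellTiter-Fluor fluorescence tracked cytotoxicity.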

Chain of Estrogen receptor (Homo sapiens) (P03372 whole entry, looked up): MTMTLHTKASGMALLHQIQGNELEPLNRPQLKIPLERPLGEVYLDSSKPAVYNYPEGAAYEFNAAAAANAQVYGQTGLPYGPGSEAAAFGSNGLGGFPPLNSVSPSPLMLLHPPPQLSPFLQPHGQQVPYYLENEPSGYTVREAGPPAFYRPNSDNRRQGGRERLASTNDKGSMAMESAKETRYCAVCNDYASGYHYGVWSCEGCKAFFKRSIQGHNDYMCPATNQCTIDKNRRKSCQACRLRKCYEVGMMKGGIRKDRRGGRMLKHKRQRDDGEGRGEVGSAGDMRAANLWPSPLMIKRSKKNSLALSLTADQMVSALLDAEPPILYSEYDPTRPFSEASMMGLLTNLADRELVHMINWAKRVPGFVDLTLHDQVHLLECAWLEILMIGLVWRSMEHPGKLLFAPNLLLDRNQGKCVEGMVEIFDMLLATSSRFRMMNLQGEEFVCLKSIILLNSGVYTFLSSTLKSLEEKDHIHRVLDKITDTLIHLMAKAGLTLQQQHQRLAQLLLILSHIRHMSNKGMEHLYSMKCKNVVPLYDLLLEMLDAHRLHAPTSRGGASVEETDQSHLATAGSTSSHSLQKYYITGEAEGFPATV

In the case of `C=CCN1C[C@H](C(=O)N(CCCN(C)C)C(=O)NCC)C[C@@H]2c3cccc4[nH]cc(c34)C[C@H]21`, the call (in [1]; in assay [3]; in [5]; in assay [6]; in [9]; with Aromatase (Homo sapiens)) was inactive. The Potency entry in assay [2], in assay [7], in assay [8] and in [10] was “inactive” in each case. Moreover, the Potency in assay [4] is 3.76 µM (active).

Regarding `COc1cc2c(cc1OC)C(=O)C(CC1CCN(Cc3ccccc3)CC1)C2` (centres undefined), the outcome in assay [1], in assay [3], in assay [11], in assay [14], in [15] and in assay [6] was inactive. In the assay with Aromatase (Homo sapiens), the molecule was classed as inactive. Also, the Potency entry in [12], in assay [13], in [7], in [16] and in assay [10] was “inactive” each time. Moreover, the Potency in [8] is 26.6 µM (active).

Turning to `c1ccc(-c2nn[nH]n2)cc1`, the molecule was called inactive (in [1]; in [15]; in [6]; in assay [9]; with Aromatase (Homo sapiens)). In addition, the Potency result in assay [2], in assay [17], in assay [13], in [4], in assay [7] and in assay [8] was “inactive” each time. Also, the Potency entry in [16] and in [10] was “inactive” throughout.

With `CCCCCCCCCCOC(C)=O`, the Potency result in [18], in [2], in assay [17], in assay [13], in assay [4] and in assay [19] was “inactive” in each case. Also, the Potency entry in assay [7], in assay [16] and in assay [10] was “inactive” each time. Also, the outcome (in [3]; in assay [15]; in [5]; in [6]; in [9]; with Aromatase (Homo sapiens)) was inactive. In addition, the Potency in [8] was 61.1 µM (active).

In the case of `O=C[O][Al]([O]C=O)[O]C=O`, the molecule was classed as inactive (in assay [1]; in [15]; in assay [5]; in [6]; in assay [9]; in the assay with Aromatase (Homo sapiens)). In addition, the Potency result in assay [13], in assay [4], in [19], in [7], in assay [8] and in assay [16] was “inactive” each time. In assay [10], the Potency entry was “inactive”.

Consider `Cc1ccnc(N)c1`, for which the molecule was called inactive (in assay [1]; in assay [3]; in [15]; in [6]; with Aromatase (Homo sapiens)). Also, the Potency in assay [2] and in assay [17] was 48.6 µM (active) in each case. The Potency entry in [13], in [4], in assay [19], in assay [16] and in [10] was “inactive” throughout.

Regarding `N[C@@H](CSCCCO)C(=O)O`, the Potency result in assay [18], in [2], in assay [17], in [13], in [4] and in assay [19] was “inactive” in each case. For the same molecule, the Potency result in assay [7], in assay [8], in assay [16] and in [10] was “inactive” throughout. The molecule was called inactive in [3], in [11], in assay [14], in assay [15], in assay [5] and in [6]. For the same molecule, the result (in assay [9]; with Aromatase (Homo sapiens)) was inactive. For the same molecule, the Potency in assay [12] was 33.5 µM (active).

As for `CCCCCCCCCCCCCBr`, the outcome (in assay [1]; in assay [3]; in assay [15]; in assay [6]; with Aromatase (Homo sapiens)) was inactive. Moreover, the Potency in [2] is 54.3 µM (active). In addition, the Potency result in [17], in assay [13], in assay [4], in [19], in assay [16] and in assay [10] was “inactive” throughout.

As for `COC(=O)CCCCC(=O)O`, the outcome in assay [1], in [3], in assay [15], in assay [5], in assay [6] and in assay [9] was inactive. Also, the molecule was classed as inactive with Aromatase (Homo sapiens). Moreover, the Potency entry in assay [2], in [13], in assay [4], in assay [19], in assay [7] and in assay [8] was “inactive” throughout. Further, the Potency entry in [16] and in assay [10] was “inactive” in each case.
